# Source: PubChem BioAssay (Tox21)
# Inconclusive results are not listed. Activity calls are given as the source filed them. The call rests on the fitted dose curve; in most records, active means well fitted activation curve with a large enough effect in the signal ratio in the repeat runs (not every such curve was filed as active); inconclusive means weak or mixed curves; inactive means flat fitted curve, though single readings scatter; the % refers to the signal ratio.
# Assay: qHTS assay to identify small molecule agonists of the TGF-beta/Smad signaling pathway (AID 1346859)
# Conditions: SBE-bla HEK293T, TGF-beta/Smad beta-lactamase reporter, 5 h; series mostly up to 76.8 µM
# Text: U.S. Tox21 Program National Center for Advancing Translational Sciences [NCATS] NIH Chemical Genomics Center [NCGC] U.S. Environmental Protection Agency [EPA] National Institutes of Environmental Health Sciences [NIEHS] National Toxicology Program [NTP] U.S. Food and Drug Administration [FDA] Tox21 Assay Overview: Transforming growth factor beta (TGF-beta) superfamily consists of a large number of structurally related dimeric proteins that act as hormones or local mediators in regulating a wide range of biological functions. This superfamily includes TGF-betas themselves, the bone morphogenetic proteins (BMPs) and the activins. These ligands induce oligomerization of serine/threonine receptor kinases and phosphorylate the cytoplasmic signaling molecules of Smad protein family. CellSensor SBE-bla HEK 293T cell line (Life Technologies, Carlsbad, CA), responsive to TGF-beta was used to screen Tox21 10K compound library for identification of agonists/antagonists of the Smad signaling pathway. This cell line contains a beta-lactamase reporter gene under control of the Smad binding element (SBE) stably integrated into HEK 293T cells.
# Tox21 Assay Protocol Summary: SBE-bla HEK 293T cells were dispensed at 4,000/well in 6 uL of assay medium into black wall/clear-bottom 1536-well plates using a Multidrop Combi (ThermoFisher Scientific, Waltham, MA) dispenser. After the assay plates were incubated at 37 C and 5% CO2 for an overnight, 23 nL of compounds dissolved in DMSO, positive controls or DMSO only was transferred to the assay plate by a Pintool station (Kalypsys, San Diego, CA). The assay plates were incubated at 37 C and 5% CO2 for 5 hr. One uL of LiveBLAzer B/G FRET substrate (Life Technologies) was added using a Flying Reagent Dispenser (Aurora Discovery, San Diego, CA) and the plates were incubated at room temperature for 2 hr. Fluorescence intensity (405 nm excitation, 460 nm and 530 nm emissions) was measured using an Envision plate reader (PerkinElmer, Shelton, CT).
row,SMILES,outcome
1,CSCCCN=C=S,inactive
2,CC(C)OC(=O)C(O)(c1ccc(Cl)cc1)c1ccc(Cl)cc1,inactive
3,COc1ccc([N+](=O)[O-])cc1O,inactive
4,CC(O)C#N (stereo not given),inactive
5,CC(C)[C@H](C(=O)O[C@H](C#N)c1cccc(Oc2ccccc2)c1)c1ccc(Cl)cc1,inactive
6,N#CCc1ccc(Cl)cc1,inactive
7,O=C(O)C1C2CCC(O2)C1C(=O)O (stereo not given),inactive
8,CC1CCC(C(C)C)C(OC(=O)c2ccccc2N)C1 (stereo not given),inactive
9,CCCCN(CCCC)C(=S)[S-].CCCCN(CCCC)C(=S)[S-].[Zn+2],inactive
10,Oc1ccccc1Br,inactive
11,Cn1[nH]nnc1=S,inactive
12,Nc1ccc(Cc2ccc(N)c(Cl)c2)cc1Cl,inactive
13,O=C(NC(=O)c1c(F)cccc1F)Nc1cc(Cl)c(OC(F)(F)C(F)F)c(Cl)c1,inactive
14,CC(=O)c1ccc(-c2ccccc2)cc1,inactive
15,FC(F)(F)c1cccc(C2=CCN(CCc3ccc4ccccc4c3)CC2)c1,inactive
16,Clc1ccc(C(c2ccc(Cl)cc2)C(Cl)(Cl)Cl)cc1,inactive
17,CCOP(=S)(OCC)SCCS(=O)(=O)CC,inactive
18,CC(C)(COCC1CO1)COCC1CO1 (stereo not given),inactive
19,CC(=O)[O-].CC(=O)[O-].O.O.[Cd+2],inactive
20,[Cd+2].[Cl-].[Cl-],inactive

row,SMILES,outcome
1,N#Cc1ccc(O)cc1,inactive
2,O=c1c(C2CC(c3ccc(-c4ccc(Br)cc4)cc3)Cc3ccccc32)c(O)sc2ccccc12 (stereo not given),inactive
3,O=CC(Br)(Br)Br,inactive
4,O=C1NCN(c2ccccc2)C12CCN(CC1COc3ccccc3O1)CC2 (stereo not given),inactive
5,CCCCCCCCc1ccc(O)cc1,inactive
6,OC(c1ccc(Cl)cc1)(c1ccc(Cl)cc1)C(Cl)(Cl)Cl,inactive
7,COP(=O)(CCC(=O)NCO)OC,inactive
8,C1CCC2CCCCC2C1 (stereo not given),inactive
9,COP(N)(=S)OC,inactive
10,COCC(=O)N(c1c(C)cccc1C)[C@H](C)C(=O)OC,inactive
11,COc1cccc(C(=O)CCN[C@@H](C)[C@H](O)c2ccccc2)c1,inactive
12,ClCCN1CCOCC1,inactive
13,Cc1cc(C(F)(C(F)(F)F)C(F)(F)F)ccc1NC(=O)c1cccc(I)c1C(=O)NC(C)(C)CS(C)(=O)=O,inactive
14,CC(=O)c1cc(C(C)(C)C)cc2c1CCC2(C)C,inactive
15,Cc1ccc(OP(=O)(Oc2ccccc2)Oc2ccccc2)cc1,inactive
16,N#CSCSC#N,inactive
17,CC1(C)[C@H](C(=O)O[C@H](C#N)c2cccc(Oc3ccccc3)c2)[C@@H]1/C=C(\Cl)C(F)(F)F,inactive
18,C=CC(=O)N(C)C,inactive
19,CC(c1ccc(O)cc1)c1ccc(O)cc1,inactive
20,Nc1ccccc1C(=O)Oc1ccc2ccccc2c1,inactive
